Among the data in PubChem BioAssay AID1529 (NMMLSC, 2009) are binding response (% of control) values, retold here.

SMILES strings stand for the structures. Among all 290,000 compounds or so, about 4,200 (1.4%) were called active. Many of the other results were omitted from the sample, so actives are more common in it than they were. Values without a mark were called inactive.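 The calls were made as follows: active = binding response more than 3 SD above or below the average of its plate-row segment, actives on both sides; inconclusive = wells at one plate position flagged as instrument error; inactive = the rest.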

Chain of Mitogen-activated protein kinase kinase kinase 3 (Homo sapiens) (Q99759 whole entry, looked up): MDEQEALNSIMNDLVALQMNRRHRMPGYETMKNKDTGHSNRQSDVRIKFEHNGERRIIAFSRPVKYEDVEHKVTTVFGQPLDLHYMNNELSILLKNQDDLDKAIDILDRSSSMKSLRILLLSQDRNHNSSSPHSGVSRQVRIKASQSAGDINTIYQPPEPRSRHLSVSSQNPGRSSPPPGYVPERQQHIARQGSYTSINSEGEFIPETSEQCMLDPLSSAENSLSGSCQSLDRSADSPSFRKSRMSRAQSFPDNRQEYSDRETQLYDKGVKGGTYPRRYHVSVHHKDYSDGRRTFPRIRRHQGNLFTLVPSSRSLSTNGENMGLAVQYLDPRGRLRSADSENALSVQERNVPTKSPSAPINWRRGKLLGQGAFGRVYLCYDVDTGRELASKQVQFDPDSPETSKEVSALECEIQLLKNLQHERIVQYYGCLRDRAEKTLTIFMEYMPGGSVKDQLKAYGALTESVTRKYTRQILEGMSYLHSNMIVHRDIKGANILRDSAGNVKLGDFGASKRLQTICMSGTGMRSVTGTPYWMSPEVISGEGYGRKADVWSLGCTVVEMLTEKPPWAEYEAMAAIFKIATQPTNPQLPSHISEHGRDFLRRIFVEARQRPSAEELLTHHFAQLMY

The assay has as its target Mitogen-activated protein kinase kinase kinase 3 (Homo sapiens) (UniProt Q99759). The assay is described as follows: compounds raising or lowering MEK5 association with MEKK3 PB1 – biochemical, wildtype MEKK3, multiplex bead flow cytometry, Alexa488-MEK5, primary screen (AID 1529).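 Also: Alexa488 bead fluorescence after subtracting the streptavidin-only scavenger bead signal.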 The following applies: bead-based flow cytometry, Alexa488-MEK5 binding to MEKK3; at 10 µM; actives lie on both sides; 0 = blocked by unlabeled MEK5, 100 = vehicle. Background: Flow cytometry measures light scatter and fluorescence of single cells or particles in a stream.
Consider `Cc1[nH]c2ccc(C(=O)N3CCN(C)CC3)cc2c1C`, for which the binding response (% of control) is 99%.
In the case of `Cc1nc2cc(S(=O)(=O)C(F)(F)F)ccc2s1`, the binding response (% of control) was 129% (active).
The figure for `CCc1ccc(C(=O)COC(=O)c2ccco2)cc1` is 103%.
As to `Cc1cc2cc(CNC(=O)c3cccs3)ccc2[nH]1`, the binding response (% of control) was 73% [inhibitor] (active).
For `CCC/C(O)=C1\C(=O)CC(C)(C)CC1=Nc1ccccc1OC`, the binding response (% of control) is 102%.
As to `COc1ccc(C(=O)O/N=C(\N)c2ccccn2)cc1[N+](=O)[O-]`, the binding response (% of control) was 107%.
As to `Cc1ccc(NC(=O)C2CCN(S(=O)(=O)c3ccc4c(c3)NC(=O)CO4)CC2)cc1C`, the binding response (% of control) is 106%.
The figure for `O=C(CNC(=O)c1ccc(Br)o1)NCC1CCCO1` (stereo not given) is 102%; for `Cc1ccc(CNC(=O)Cn2c(=O)c3sccc3n(Cc3cccc([N+](=O)[O-])c3)c2=O)cc1` it is 141% (active).
`CC(=O)N1CCN(S(=O)(=O)c2ccc(C)c([N+](=O)[O-])c2)C1C(C)C` (stereo not given): the binding response (% of control) was 128% (active).
For `COc1cc(OC)c(C(=S)N2CCCC2)cc1OC` the value was 104%; for `COC(=O)C1(C)NC(c2ccccc2OC)C2C(=O)N(c3ccccc3)C(=O)C21` (stereo not given), 104%; for `CC/S(CC1CC1(Cl)Cl)=N\S(=O)(=O)c1ccc(C)cc1` (stereo not given), 96%.
On to `CCOc1ccc(N(CC(=O)Nc2ccccc2F)S(=O)(=O)c2c(C)[nH]c(=O)[nH]c2=O)cc1`, for which the binding response (% of control) is 101%.
For the compound `CCC(Cc1ccccc1)NC(=O)C1CCCCC1` (stereo not given), the binding response (% of control) is 101%.
With `COc1cccc(NC(=O)COc2cc(C)cc3oc(=O)cc(C)c23)c1`, the binding response (% of control) is 103%.
On to `Cc1ccccc1N1CCN(C2CCCN(C(=O)c3ocnc3C)C2)CC1` (stereo not given), for which the binding response (% of control) was 106%.
The figure for `Cc1ccc2occ(/C=N/NC(=O)c3ccccc3C)c(=O)c2c1` is 104%.
Regarding `CCc1noc(C)c1C(=O)N1CCCC(N2CCN(c3ccc(F)cc3)CC2)C1` (stereo not given), the binding response (% of control) was 91%.
In the case of `O=C(N/N=C/c1ccccc1O)/C(=C/c1ccccc1)CCO`, the binding response (% of control) was 108%.
In the case of `Cc1cccc(NC(=O)CCN2CC(C)CC(C)C2)c1` (stereo not given), the binding response (% of control) was 107%.
Consider `CC(=O)c1cccc(NC(=S)N2CCN(S(C)(=O)=O)CC2)c1`, for which the binding response (% of control) was 102%.
With `Cc1ccccc1Cn1c(=O)[nH]c2ccccc21`, the binding response (% of control) was 52%.
In the case of `Oc1ccc(Br)cc1/C=N/Nc1ccccn1`, the binding response (% of control) is 99%.
Regarding `Cc1ccccc1C(=O)Nc1ccc(N2CCCCCC2)cc1`, the binding response (% of control) is 80%.
For `Cn1nnc2cc(C(=O)NCCC3=CCCCC3)ccc21`, the binding response (% of control) is 99%.
Take `NS(=O)(=O)c1ccc(NC(=O)COC(=O)c2ccco2)cc1`: the binding response (% of control) was 98%.
As to `CCn1c(=S)sc2c(=O)n(CC(=O)Nc3cccc(Br)c3)c(C)nc21`, the binding response (% of control) was 102%.
For `Cc1c(S(=O)(=O)NCc2ccccc2)c(=O)n(C)c(=O)n1C`, the binding response (% of control) is 131% (active).
As to `CCOC(=O)c1cc2occc2n1CC(=O)NC1CCC(C)CC1` (stereo not given), the binding response (% of control) was 104%.
For `CCc1ccc(-c2cc(C)no2)cc1S(=O)(=O)NCCc1ccc(S(N)(=O)=O)cc1` the value was 104%; for `CCN1CCN(CCCCOc2ccccc2F)CC1`, 100%.
Regarding `COc1cc(C2C3=C(CCCC3=O)OC3=C2C(=O)CCC3)ccc1OCC(=O)Nc1ccccc1`, the binding response (% of control) is 100%.
With `COc1cc(NC(=O)c2cccnc2SC)cc(OC)c1`, the binding response (% of control) was 110%.
As for `COc1cc(S(=O)(=O)Nc2ncn[nH]2)ccc1Cl`, the binding response (% of control) is 102%.
`COc1ccc(C(=O)NC(=S)NNC(=O)c2c(-c3ccccc3)noc2C)cc1`: the binding response (% of control) was 134% (active).
On to `CN(Cc1ccccc1Cl)C(=O)C1CCC(=O)N(CCc2cccc(F)c2)C1` (stereo not given), for which the binding response (% of control) was 102%.
The figure for `O=C(Nc1cccc(F)c1)NC1CCCc2ccccc21` (stereo not given) is 99%; for `COC(=O)C1=NN(c2ccccc2)C2C(=O)N(c3ccccc3OC)C(=O)C12` (stereo not given) it is 139% (active).
As for `CC(C)C(C)NC(=O)COc1ncnc2ccccc12` (stereo not given), the binding response (% of control) was 106%.
For `C/C=C/c1ccc(OCCOc2ccc(C=O)cc2OC)c(OC)c1` the value was 100%.
`COC(=O)C1(CCSC)NC(c2ccc(OC)cc2OC)C2C(=O)N(c3cccc(C(C)=O)c3)C(=O)C21` (stereo not given): the binding response (% of control) is 101%.
Consider `COC(=O)c1ccc(/C=N/NC(=O)C(=O)N2CCCCCC2)cc1`, for which the binding response (% of control) is 101%.
In the case of `O=S(=O)(c1ccccc1)N1CN(Cc2ccc(F)cc2)c2nc3ccccc3nc21`, the binding response (% of control) was 85%.
As to `O=C(O)C1CCN(c2ccc([N+](=O)[O-])cc2[N+](=O)[O-])CC1`, the binding response (% of control) is 49% [inhibitor] (active).
On to `COC(=O)c1c(NC(=O)CCCC(=O)O)sc2c1CCCCC2`, for which the binding response (% of control) is 99%.
With `Cc1ccc(C(=O)N/C(=C/c2ccco2)C(=O)NCCc2c[nH]c3ccccc23)cc1C`, the binding response (% of control) was 73% [inhibitor] (active).
As to `Cc1cnc(CN(C)C(=O)C2CCC(=O)N(CCc3cccc(F)c3)C2)[nH]1` (stereo not given), the binding response (% of control) was 104%.
On to `CCO[C@H]1OC(C(=O)N2CCCCCCC2)=C[C@@H](c2ccc(C(F)(F)F)cc2)[C@@H]1CCCO`, for which the binding response (% of control) is 107%.
As for `COc1ccc(S(=O)(=O)N2CN(CCc3ccc(OC)c(OC)c3)c3nc4ccccc4nc32)cc1`, the binding response (% of control) is 64% [inhibitor] (active).
As for `O=C(OCc1ccc([N+](=O)[O-])cc1)C1CC(=O)N(Cc2ccccc2Cl)C1` (stereo not given), the binding response (% of control) was 100%.
Turning to `O=C(Nc1ccccc1)/C(=C/c1ccc([N+](=O)[O-])cc1)NC(=O)c1ccccc1`, the binding response (% of control) was 111%.
On to `Cc1cc(N2CCOCC2)nc2ccc(NC(=S)N3CCN(Cc4ccccc4)CC3)cc12`, for which the binding response (% of control) was 92%.
The figure for `CCCc1cc(=O)[nH]c(SCC(=O)N2C(C)CCCC2C)n1` (stereo not given) is 107%; for `CCc1ccc(NC(=O)COC(=O)c2cccs2)cc1` it is 101%; for `Cc1ccnc(NS(=O)(=O)c2ccc(NC(=O)c3oc4ccccc4c3C)cc2)n1` it is 102%.
As to `COc1cc2c(cc1OC)CN(C(=O)c1ccc(S(=O)(=O)N3CCCCCC3)cc1)CC2`, the binding response (% of control) is 132% (active).
The figure for `O=C(Cc1ccccc1)NNS(=O)(=O)c1ccc([N+](=O)[O-])cc1` is 95%.
With `Cc1ccc(CN(CC(=O)NC2CCCCC2)C(=O)c2csnn2)cc1`, the binding response (% of control) was 103%.
On to `COC(=O)c1ccc(S(=O)(=O)NCc2ccccc2)n1C`, for which the binding response (% of control) is 78%.
